Experimental data reported in PubChem BioAssay AID1467 (National Center for Advancing Translational Sciences (NCATS), 2008).
Screen size: about 230,000 compounds; fewer than 10 were called active. The call rests on the fitted dose curve; in most records, active means well fitted curve in the direction sought with a large enough effect; inconclusive means small, poorly fitted or top-dose-only effect, or effect the other way, or another doubt; inactive means no such curve, though single readings can be large or run the other way. A selection follows.

Biological target: Alpha-galactosidase A (Homo sapiens) (UniProt P06280)
Assay: qHTS Assay for Inhibitors of Human alpha-Galactosidase at pH 4.5.
Details: purified enzyme, 4-MU-alpha-Gal fluorescence; series mostly up to 105 µM
Description: NIH Chemical Genomics Center [NCGC]
NIH Molecular Libraries Probe Production centers Network [MLPCN]
Assay Submitter (PI): Wei Zheng
Alpha-galactosidase is a homodimeric glycoprotein that hydrolyzes the terminal alpha-galactosyl moieties from glycolipids and glycoproteins. Deficiency of this enzyme results in Fabry Disease with progressive accumulation of globotriaosylceramide and other glycosphingolipids in vascular endothelial cells that causes renal failure, myocardial infarction and stroke, and premature death in patients. It has been reported that the improper folding and trafficking of alpha-galactosidase resulting from the genetic mutations may account for a significant numbers of Fabry patients. […] We optimized this alpha-galactosidase assay in 1536-well plate format for identifying the novel small molecule inhibitors with the structures other than the sugar analogs in order to develop the new pharmacological chaperones. Although this assay has the same protocol as PubChem AID 992, this is a separate project and, therefore, is published as a separate assay
NCGC Assay Protocol Summary:
This is a fluorogenic enzyme assay with 4-Methylumbelliferyl alpha-D-galactopyranoside as the substrate and human […] as the enzyme preparation. Upon the hydrolysis of this fluorogenic substrate, the resulting product, […]. 4-Methyllumbelliferone, can be excited at 365 nm and emits at 440 nm. This fluorescence which can be detected by a standard fluorescence plate reader. Data were normalized to the controls for basal activity (without enzyme) and 100% activity (with enzyme). In the AC50 values were determined from concentration-response data modeled with the standard Hill equation.
Assay buffer: 50 mM citric acid (titrated with potassium phosphate to pH 4.5), 0.005% Tween-20, pH 4.5. (pH 4.5 is an optimal condition for this enzyme assay)
1536-well assay protocol for the human alpha-galactosidase:
(1) Add 2 ul/well of enzyme (12 nM final)
(2) Add 23 nL compounds in DMSO solution. The final titration was 0.7 nM to 77 uM.
(3) Add 1 ul of substrate (400 uM final)
(4) Incubate at room temperature for 20 min.
(5) Add 2 ul stop solution (1M NaOH and 1M Glycine mixture, pH 10)
(6) Detect the assay plate in a ViewLux plate reader (PerkinElmer) with Ex=365 nm and Em=440nm.
Keywords: MLSMR, MLPCN, NIH Roadmap, qHTS, NCGC, : Alpha-galactosidase, Fabry Disease, pharmacological chaperone, chaperone therapy

Alpha-galactosidase A (Homo sapiens), sequence (P06280 whole entry, looked up): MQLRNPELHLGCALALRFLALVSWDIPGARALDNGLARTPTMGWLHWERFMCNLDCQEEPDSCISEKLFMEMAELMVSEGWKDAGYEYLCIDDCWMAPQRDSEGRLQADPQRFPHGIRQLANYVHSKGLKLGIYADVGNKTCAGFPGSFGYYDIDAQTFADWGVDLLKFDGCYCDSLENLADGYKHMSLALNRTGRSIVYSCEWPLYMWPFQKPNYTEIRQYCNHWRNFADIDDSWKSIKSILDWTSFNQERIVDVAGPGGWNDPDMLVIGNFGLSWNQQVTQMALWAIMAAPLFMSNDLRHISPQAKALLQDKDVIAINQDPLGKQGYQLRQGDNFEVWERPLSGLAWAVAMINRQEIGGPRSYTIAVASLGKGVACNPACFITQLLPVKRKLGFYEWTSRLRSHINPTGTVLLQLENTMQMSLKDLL

Activity change, negative = inhibition, inactive:
O=C(Nc1ccc(Br)cn1)C1CCN(S(=O)(=O)c2cccs2)CC1
Cc1c(/C=N\NC(=O)c2cc3ccccc3o2)c2ccccc2n1C
Nc1cccc(S(=O)(=O)Nc2ccc(SC(F)F)cc2)c1
COc1ccc(-n2cc(CNC3CCOCC3)c(-c3cccc(F)c3)n2)cc1
Cc1cc(NC(=O)CSCc2nc(-c3cccc(Cl)c3)oc2C)no1
CCCCC/C=C\C[C@H](O)/C=C/C=C/C=C/[C@@H](O)CCCC(=O)O
N#CCSc1nn(-c2ccc(F)cc2)c(=S)s1
Cc1nnc(NC(=O)CCC(=O)N2CCC(C)CC2)s1
CCCNC(=O)c1c(Cl)cnn1-c1ccc(C)cc1
COC(=O)C/C=C/[C@@H](C)[C@H](NC(=O)OCC(Cl)(Cl)Cl)c1ccccc1
CC1(OC(=O)c2ccc(Cl)nc2)C(=O)Cc2cc(-c3ccsc3)ncc2C1=O (stereo not given)
CC(=O)c1ccc(N2CCN(CC(=O)Nc3ccccc3N3CCOCC3)CC2)cc1
CCCc1ccc(OCc2ccc(C(=O)N/N=C/c3cccc([N+](=O)[O-])c3)o2)c(OC)c1
C/C=C1\C2C=C(C)CC1(N)c1ccc(=O)[nH]c1C2 (stereo not given)
CCOC(=O)C1=C(O)/C(=C/c2cc(C)n(-c3ccccc3)c2C)N=C1C
CC[C@H](C)[C@@H](NC(=O)O[C@@H]1C(=O)c2cc(OC)ccc2O[C@H]1c1cccc(OC)c1)C(=O)OC
Cc1cc(C)cc(C(=O)NCC(=O)OCC(=O)N2CCCCC2)c1
O=C(CN1CCCCCC1)NCCN1C(=O)S/C(=C\c2ccccc2Cl)C1=O
Cc1ccccc1-c1ccc(C(=O)O)s1
Cc1nc(-c2ccccc2)sc1-c1nnc(C2CC2)o1
O=c1c(O)c(Br)ccc2c(Br)c(O)c(O)c(O)c12
O=C(CSc1nc2ccccc2o1)N/N=C/c1ccccc1C(=O)O
COc1cc(/C=C(/NC(=O)c2ccccc2)C(=O)Nc2cccc(O)c2)c([N+](=O)[O-])cc1OC
CN(CCc1cnn(C)c1)Cc1cn(C)nc1-c1ccccc1F
CC1=C2[C@@H](O)[C@H]([C@@H](C)C(=O)NCCC(C)C)CC[C@@]2(C)C=CC1=O
CC/C=C\C/C=C\C/C=C\C/C=C\C/C=C\C/C=C\CCC(=O)NC(C)C(=O)O (stereo not given)
CCn1c(COc2c(C)cccc2C)nnc1SCc1nc2ccccc2c(=O)[nH]1
Cc1ccnc(NC(=O)CCC(=O)N(CC(=O)NCc2ccccc2)Cc2ccco2)c1
Cc1nc2c(ncn2-c2ccccc2)c(=O)n1NC(=O)CN1CCCC1
CC(=O)Nc1sc2c(c1C(c1cccc(F)c1)N1CCN(CCO)CC1)CCCC2 (stereo not given)
CCCCC[C@H](O)/C=C/[C@@H]1[C@@H](CC(=O)CCC(=O)O)[C@@H](O)C[C@H]1O
O=C1C=C(c2ccccc2)CCC1
COc1ccc(NC(=O)C2CCC(CNc3c(N4CCCCC4)c(=O)c3=O)CC2)c(OC)c1 (stereo not given)
COc1ccc(N2CCN(Cc3nnc(-c4ccccc4)o3)CC2)cc1
CC/C=C\C/C=C\C/C=C\C/C=C\C/C=C\C/C=C\CCC(=O)NCCc1ccc(O)c(O)c1
CCOC(=O)C1=NO[C@@]2(C=C(Br)C(=O)[C@H]3O[C@H]32)C1
C=CCn1c(CCNC(=O)c2cccs2)n[nH]c1=S
Cc1ccccc1NC(=O)c1ccc(COc2ccc3c(C)cc(=O)oc3c2)cc1
COC(=O)Cc1ccc(Oc2ncc(C(F)(F)F)cc2Cl)cc1
CONc1nc2nonc2nc1NOC
CCCCCCCCCCCCC(NC(C)=O)(C(=O)OCC)C(=O)OCC
CCN(CC)CC(=O)Nc1sc2c(c1C(=O)c1ccccc1C)CCC2
CCCCNC(=O)C1CCCN(S(=O)(=O)c2ccc(S(=O)(=O)NCC(C)C)cc2)C1 (stereo not given)
CCOc1cc(NC(=O)CCl)c(OCC)cc1NC(C)=O
CCn1c(CN2C(=O)CSc3ccccc32)n[nH]c1=S
CCOC(=O)N1CCN(c2cc(C)c([N+](=O)[O-])cc2F)CC1
Cc1noc(C)c1C(=O)N(CC(=O)NC1CCCC1)Cc1ccccc1F
CC(C)Oc1ccc(CCc2nnc(SCC(=O)O)n2-c2ccccc2)cc1
Cc1ccccc1CSc1nnc(CCCCCNC(=O)OC(C)(C)C)o1
Cc1ccccc1CCN(CC(=O)NC1CCCCC1)C(=O)c1csnn1
CCc1c(O)nc(SCC(=O)Nc2ccccc2)n(C(C)CC)c1=O (stereo not given)
COc1ccc(NC(=O)c2ccccc2[N+](=O)[O-])cc1OC
CC(C)(C)c1nnc(NC(=O)C2c3ccccc3Oc3ccccc32)s1
O=C(Nc1ccc(N2CCOCC2)nc1)c1c(F)cccc1F
COc1ccc(/C=C/CN2CCCC(C(=O)c3cc(F)ccc3F)C2)cc1 (stereo not given)
Cc1cccc(CN2CCN(Cc3cnn(-c4ccccc4F)c3)CC2CCO)n1 (stereo not given)
CCCCc1ccc(NC(=S)NCCCN2CCOCC2)cc1
C=CCC(C)(O)c1ccco1 (stereo not given)
COc1c(O)cc2oc(-c3ccc(O)c(O)c3)cc(=O)c2c1O
O=C1OCCN1C(=O)[C@H]1[C@H](c2ccc(F)cc2)C(c2ccccc2)=NN1c1ccc(Br)cc1
C=C(C)C(=O)c1ccc(F)cc1
CC(C)(C)OC(=O)NCCCCC1=CC2=CC(=O)C(C)(OC(=O)c3cccs3)C(=O)C2=CO1 (stereo not given)
C=C(C(C)=O)C(O)c1cccs1 (stereo not given)
COc1ccc(C(=O)OCC(=O)NC(=O)CCSc2ccccc2)cc1
Cc1ccc(N2C(=O)C(CC(=O)Nc3cccc(F)c3)N(CCc3ccncc3)C2=O)cc1 (stereo not given)
CCCCCCCCn1c2c(c(=N)c3c1CCC3)CCCC2
CN(c1ccc2nc3ccccc3c(=O)n2n1)C1CCCCC1
Cc1ccc(Nc2nc(N)nc(CN3CCN(Cc4ccccc4)CC3)n2)cc1Cl
Cc1ccc(NC(=O)c2csc3c2CCCC3)cc1
C=CC(C1=CC(=O)C=CC1=O)c1ccc(O)cc1 (stereo not given)
Cc1nc(NC(=O)C2CCCCC2)sc1C
c1ccc(CN=C2Nc3ccccc3CS2)nc1
O=C(CSc1nnc(-c2ccncc2)n1-c1ccc(Cl)cc1)Nc1ccc(C(=O)O)cc1
C[C@H]1Cc2c(-c3ccccc3)nc3c(c2CO1)CN(C(=O)C1CC1)CC3
O=c1c2c(nc3cc(-c4cccc(Cl)c4)[nH]n13)CCCC2
CC(C)C1=CC2=CC[C@H]3[C@](C)(C(=O)O)CCC[C@]3(C)C2CC1 (stereo not given in full)
COc1ccc(CCNC2=CC(=O)CC(C)(C)C2)cc1
O=C(CC(=O)N/N=C\c1cccc(Cl)c1Cl)NCc1ccccc1
COc1cc(NC(=O)c2cncc(-c3ccc(C#N)cc3)c2)cc(C(=O)Nc2cccc(C(F)(F)F)c2)c1
COc1cccc(-c2cc(=O)c3cc(NC(=O)c4ccc(C)cc4)ccc3[nH]2)c1
Cc1nc(-c2ccc(Cl)cc2)sc1C1(C)CC(c2ccccc2F)=NO1 (stereo not given)
COc1ccc(/C=C2\NC(=O)[C@@H]3Cc4ccccc4CN3C2=O)cc1
CC(C)Cc1nc(Nc2ccc(S(=O)(=O)N3CCCC3)cc2)c2nnn(Cc3ccccc3)c2n1
NC(=O)COc1ccc(C23CC4CC(CC(C4)C2)C3)cc1
COc1ccc(OC)c(S(=O)(=O)Nc2cccc(-c3ccc4nncn4n3)c2)c1
COC(=O)C1=C(C(=O)OC)C(c2cc([N+](=O)[O-])ccc2O)c2sc(=O)[nH]c2S1 (stereo not given)
CCCCNS(=O)(=O)c1ccc2nc(SCC(=O)Nc3cc(C)cc(C)c3)[nH]c2c1
CCOC(=O)C1=C(C)c2ccccc2OC1C(=O)OCC (stereo not given)
O=C(COc1cc(Cl)c(Cl)cc1Cl)NC(=O)NC1CCCC1
COc1ccc(-c2c(C)cc3oc(=O)cc(-c4ccccc4)c3c2C)cc1C=O
CCCCCCCCCCCCN1C(=O)CSC1c1cccnc1 (stereo not given)
C=C(C(C)=O)C(O)c1ccc([N+](=O)[O-])cc1 (stereo not given)
C=CCOC(=O)NC(c1ccc(F)c(F)c1)C(C(=O)COC)C(=O)OC (stereo not given)
COc1ccc(-c2nc3c(c4c2C[C@H](c2ccccc2)OC4)CN(C(=O)c2cccnc2)CC3)c(C)c1
COC(=O)C1(C(C)=O)CC2=CC[C@H]3C(=O)N(c4ccccc4)C(=O)[C@H]3[C@@H]2Cc2ccccc2[C@@H]1C[N+](=O)[O-] (stereo not given in full)
Cc1cccc(-c2nc3ccccc3c(=O)n2NC(=O)Cc2ccc(Cl)cc2)c1
O=C(NCc1ccco1)O[C@@H]1C(=O)c2cc(Br)ccc2O[C@H]1c1ccc2c(c1)OCO2
O=C(O)CC(Cc1ccccc1)C(=O)Nc1ccc([N+](=O)[O-])cc1 (stereo not given)
OC[C@H]1O[C@@H](n2cnc3c(N[C@H]4CC5CCC4C5)ncnc32)[C@H](O)[C@@H]1O (stereo not given in full)
COc1cccc([C@@H]2Oc3ccc(Br)cc3C(=O)[C@H]2OC(=O)NCCc2ccc(OC)c(OC)c2)c1
CCOC(=O)C1C/C(=C\C(C)=O)c2cccc(C(F)(F)F)c2O1 (stereo not given)
C/C(Nc1ccc2oc(=O)ccc2c1)=C1/C(=O)CC2[C@@H]1C2(C)C (stereo not given in full)
O=C(NNC(=S)NC1CC2CCC1C2)c1ccc(Cl)cc1 (stereo not given)
COc1cc(NC(=O)c2ccc3c(c2)OCO3)ccc1NC(=O)c1cccs1
CC(=O)Nc1ccc(NC(=O)CSc2ncnc3c2cnn3Cc2ccccc2)cc1
